# Measured values published in article PMC7862700, “An all-to-all approach to the identification of sequence-specific readers for epigenetic DNA modifications on cytosine”.
# What was measured:
# Test in all cases: DAPPL (digital affinity profiling via proximity ligation, sequencing); 10 mM Tris-HCl pH 7.5, 50 mM NaCl, 1 mM DTT, 4% glycerol, room temperature, 30 min; GST-TFs on glutathione beads, 16-mer random dsDNA library, 0.1% formaldehyde crosslink after washing; high values mean tight binding
# FEV = target: T1, FEV (Homo sapiens, UniProt Q99581 1-238); settings: protein: recombinant; tags: N-terminal GST; dsDNA, one strand shown
# T1 sequence: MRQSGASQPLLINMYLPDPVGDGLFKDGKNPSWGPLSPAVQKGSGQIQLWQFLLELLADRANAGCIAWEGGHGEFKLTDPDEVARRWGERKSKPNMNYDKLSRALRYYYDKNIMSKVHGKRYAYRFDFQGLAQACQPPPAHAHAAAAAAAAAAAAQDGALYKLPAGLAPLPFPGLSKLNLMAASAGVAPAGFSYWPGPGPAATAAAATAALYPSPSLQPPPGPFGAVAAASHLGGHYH
# In short: (§1)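 Human transcription factors fused to GST were expressed in yeast, captured on glutathione beads, given DNA barcodes and pooled with a GST-only negative control. Pools were incubated with 200 nmole of a 16-mer random double-stranded DNA library in Tris/NaCl/DTT/glycerol buffer at room temperature for 30 min. They were then washed, crosslinked with 0.1% formaldehyde, proximity-ligated (BsaI/T4 ligase, 1 h, 37 °C), PCR-amplified and sequenced on an Illumina NextSeq500. Binding signal is each 6-mer's read frequency for a factor divided by its frequency for the GST control.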
# ETV5 = ETV5 (Homo sapiens, UniProt P41161 1-510); settings: protein: recombinant; tags: N-terminal GST; dsDNA, one strand shown
# Chain of ETV5 (P41161 whole entry): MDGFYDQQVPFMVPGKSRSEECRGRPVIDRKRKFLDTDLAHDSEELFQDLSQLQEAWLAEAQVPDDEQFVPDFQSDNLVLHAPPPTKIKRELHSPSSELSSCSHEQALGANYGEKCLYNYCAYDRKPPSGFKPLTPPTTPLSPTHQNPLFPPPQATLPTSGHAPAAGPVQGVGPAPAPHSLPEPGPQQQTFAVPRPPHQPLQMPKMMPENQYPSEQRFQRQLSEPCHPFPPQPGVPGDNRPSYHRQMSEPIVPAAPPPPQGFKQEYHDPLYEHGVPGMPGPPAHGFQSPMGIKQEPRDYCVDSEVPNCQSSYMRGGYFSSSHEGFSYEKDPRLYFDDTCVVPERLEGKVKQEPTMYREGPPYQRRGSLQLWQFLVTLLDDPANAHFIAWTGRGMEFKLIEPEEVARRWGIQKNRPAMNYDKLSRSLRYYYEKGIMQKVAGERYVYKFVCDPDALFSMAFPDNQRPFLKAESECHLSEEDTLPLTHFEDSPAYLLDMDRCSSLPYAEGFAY
# In short: as §1
# HSF1 = HSF1 (Homo sapiens, UniProt Q00613 1-529); settings: protein: recombinant; tags: N-terminal GST; chain copies: 3; dsDNA, one strand shown
# Chain of HSF1 (Q00613 whole entry): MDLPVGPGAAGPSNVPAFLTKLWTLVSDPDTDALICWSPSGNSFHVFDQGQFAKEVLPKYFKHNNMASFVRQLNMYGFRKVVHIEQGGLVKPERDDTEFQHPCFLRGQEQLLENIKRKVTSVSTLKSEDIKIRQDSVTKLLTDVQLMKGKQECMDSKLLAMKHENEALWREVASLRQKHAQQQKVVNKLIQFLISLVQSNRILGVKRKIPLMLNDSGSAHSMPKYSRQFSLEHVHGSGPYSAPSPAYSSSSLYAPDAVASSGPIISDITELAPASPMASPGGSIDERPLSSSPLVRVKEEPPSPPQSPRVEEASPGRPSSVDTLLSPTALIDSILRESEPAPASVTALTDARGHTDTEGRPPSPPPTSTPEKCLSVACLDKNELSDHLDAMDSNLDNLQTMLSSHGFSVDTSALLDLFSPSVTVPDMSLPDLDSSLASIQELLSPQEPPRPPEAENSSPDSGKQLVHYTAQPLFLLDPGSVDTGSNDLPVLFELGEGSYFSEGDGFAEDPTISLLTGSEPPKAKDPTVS
# In short: as §1
# SPIC = target: T2, SPIC (Homo sapiens, UniProt Q8N5J4 1-248); settings: protein: recombinant; tags: N-terminal GST; dsDNA, one strand shown
# T2 sequence: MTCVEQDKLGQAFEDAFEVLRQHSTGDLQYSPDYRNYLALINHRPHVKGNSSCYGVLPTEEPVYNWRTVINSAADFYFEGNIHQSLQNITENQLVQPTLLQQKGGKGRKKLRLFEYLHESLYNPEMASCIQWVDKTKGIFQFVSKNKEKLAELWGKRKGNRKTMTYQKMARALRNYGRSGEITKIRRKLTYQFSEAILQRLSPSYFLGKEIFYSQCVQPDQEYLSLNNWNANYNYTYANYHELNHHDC
# In short: as §1
# ELF4 = ELF4 (Homo sapiens, UniProt Q99607 1-663); settings: protein: recombinant; tags: N-terminal GST; dsDNA, one strand shown
# Chain of ELF4 (Q99607 whole entry): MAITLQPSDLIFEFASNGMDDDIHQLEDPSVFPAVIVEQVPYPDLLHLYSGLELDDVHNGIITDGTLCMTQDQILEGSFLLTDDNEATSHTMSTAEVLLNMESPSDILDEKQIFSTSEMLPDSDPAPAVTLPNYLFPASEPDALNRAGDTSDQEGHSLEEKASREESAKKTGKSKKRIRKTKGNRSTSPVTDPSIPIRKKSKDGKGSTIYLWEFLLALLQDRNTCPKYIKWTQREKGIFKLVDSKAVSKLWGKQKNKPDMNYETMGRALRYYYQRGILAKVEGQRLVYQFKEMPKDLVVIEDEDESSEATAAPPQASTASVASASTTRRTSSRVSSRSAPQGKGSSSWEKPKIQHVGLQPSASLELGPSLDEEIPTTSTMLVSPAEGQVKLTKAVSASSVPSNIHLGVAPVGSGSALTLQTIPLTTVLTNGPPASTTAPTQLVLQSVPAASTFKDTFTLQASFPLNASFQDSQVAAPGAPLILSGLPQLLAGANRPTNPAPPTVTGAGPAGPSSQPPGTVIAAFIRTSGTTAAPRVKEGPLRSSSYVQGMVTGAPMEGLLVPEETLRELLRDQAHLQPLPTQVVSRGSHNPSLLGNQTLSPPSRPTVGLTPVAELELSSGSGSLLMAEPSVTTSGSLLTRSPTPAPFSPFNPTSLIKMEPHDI
# In short: as §1
# ELK4 = target: T3, ELK4 (Homo sapiens, UniProt P28324-2 1-405); settings: protein: recombinant; tags: N-terminal GST; dsDNA, one strand shown
# T3 sequence: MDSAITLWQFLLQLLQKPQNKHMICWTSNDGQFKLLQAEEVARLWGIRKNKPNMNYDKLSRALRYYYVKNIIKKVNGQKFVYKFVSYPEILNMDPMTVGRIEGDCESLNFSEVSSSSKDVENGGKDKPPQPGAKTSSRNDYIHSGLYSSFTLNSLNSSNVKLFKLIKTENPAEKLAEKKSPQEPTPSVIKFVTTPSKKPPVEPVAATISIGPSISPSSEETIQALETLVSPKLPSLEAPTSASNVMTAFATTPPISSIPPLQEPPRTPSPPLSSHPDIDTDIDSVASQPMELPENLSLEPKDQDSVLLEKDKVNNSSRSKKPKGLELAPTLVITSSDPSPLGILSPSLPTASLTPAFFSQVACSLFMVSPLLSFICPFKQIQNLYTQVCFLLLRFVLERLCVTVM
# In short: as §1
# ETV2 = target: T4, ETV2 (Homo sapiens, UniProt O00321 1-342); settings: protein: recombinant; tags: N-terminal GST; dsDNA, one strand shown
# T4 sequence: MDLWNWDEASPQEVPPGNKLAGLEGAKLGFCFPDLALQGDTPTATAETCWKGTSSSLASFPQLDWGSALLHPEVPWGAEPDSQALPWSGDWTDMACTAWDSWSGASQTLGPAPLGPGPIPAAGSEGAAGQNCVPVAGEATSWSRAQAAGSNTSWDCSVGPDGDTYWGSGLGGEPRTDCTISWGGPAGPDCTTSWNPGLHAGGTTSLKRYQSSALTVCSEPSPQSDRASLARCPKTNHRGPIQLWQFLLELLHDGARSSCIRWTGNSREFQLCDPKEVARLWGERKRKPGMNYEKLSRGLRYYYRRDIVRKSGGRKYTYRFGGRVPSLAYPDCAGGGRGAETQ
# In short: as §1
# ELF3 = target: T5, ELF3 (Homo sapiens, UniProt P78545 1-371); settings: protein: recombinant; tags: N-terminal GST; dsDNA, one strand shown
# T5 sequence: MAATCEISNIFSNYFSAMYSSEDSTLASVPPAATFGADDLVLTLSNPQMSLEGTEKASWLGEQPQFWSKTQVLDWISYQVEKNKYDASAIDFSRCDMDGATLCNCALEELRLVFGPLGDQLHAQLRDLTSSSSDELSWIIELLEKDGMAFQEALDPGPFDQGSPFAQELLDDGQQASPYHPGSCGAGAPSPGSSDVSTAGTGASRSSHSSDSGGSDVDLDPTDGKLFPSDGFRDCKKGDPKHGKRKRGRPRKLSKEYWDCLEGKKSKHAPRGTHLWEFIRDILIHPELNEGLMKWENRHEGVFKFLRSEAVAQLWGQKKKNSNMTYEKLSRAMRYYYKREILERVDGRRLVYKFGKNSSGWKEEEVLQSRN
# In short: as §1
# CRX = CRX (Homo sapiens, UniProt O43186 1-299); settings: protein: recombinant; tags: N-terminal GST; dsDNA, one strand shown
# Chain of CRX (O43186 whole entry): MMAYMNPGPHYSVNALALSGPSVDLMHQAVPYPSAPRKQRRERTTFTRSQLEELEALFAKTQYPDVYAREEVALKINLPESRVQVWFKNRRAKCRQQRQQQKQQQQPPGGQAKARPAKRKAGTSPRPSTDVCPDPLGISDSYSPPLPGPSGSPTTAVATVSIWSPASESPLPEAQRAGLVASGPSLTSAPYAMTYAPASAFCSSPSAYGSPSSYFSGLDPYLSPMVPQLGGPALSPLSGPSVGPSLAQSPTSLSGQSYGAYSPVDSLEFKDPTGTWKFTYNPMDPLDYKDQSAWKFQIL
# In short: as §1
# ETV1 = ETV1 (Homo sapiens, UniProt P50549 1-477); settings: protein: recombinant; tags: N-terminal GST; dsDNA, one strand shown
# Chain of ETV1 (P50549 whole entry): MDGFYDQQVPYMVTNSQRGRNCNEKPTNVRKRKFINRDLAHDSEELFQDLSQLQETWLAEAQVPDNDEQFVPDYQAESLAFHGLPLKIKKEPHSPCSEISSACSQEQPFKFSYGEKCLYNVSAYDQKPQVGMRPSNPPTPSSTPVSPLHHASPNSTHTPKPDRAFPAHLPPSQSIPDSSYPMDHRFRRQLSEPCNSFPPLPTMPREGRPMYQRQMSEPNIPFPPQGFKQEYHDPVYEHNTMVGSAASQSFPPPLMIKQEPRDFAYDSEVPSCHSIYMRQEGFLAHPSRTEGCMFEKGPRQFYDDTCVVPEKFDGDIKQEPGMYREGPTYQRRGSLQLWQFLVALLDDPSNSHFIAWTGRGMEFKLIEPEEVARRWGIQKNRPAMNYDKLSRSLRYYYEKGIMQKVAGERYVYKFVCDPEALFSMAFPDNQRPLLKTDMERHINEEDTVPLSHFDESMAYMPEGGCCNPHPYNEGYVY
# In short: as §1
# ERF = target: T6, ERF (Homo sapiens, UniProt P50548 1-548); settings: protein: recombinant; tags: N-terminal GST; dsDNA, one strand shown
# T6 sequence: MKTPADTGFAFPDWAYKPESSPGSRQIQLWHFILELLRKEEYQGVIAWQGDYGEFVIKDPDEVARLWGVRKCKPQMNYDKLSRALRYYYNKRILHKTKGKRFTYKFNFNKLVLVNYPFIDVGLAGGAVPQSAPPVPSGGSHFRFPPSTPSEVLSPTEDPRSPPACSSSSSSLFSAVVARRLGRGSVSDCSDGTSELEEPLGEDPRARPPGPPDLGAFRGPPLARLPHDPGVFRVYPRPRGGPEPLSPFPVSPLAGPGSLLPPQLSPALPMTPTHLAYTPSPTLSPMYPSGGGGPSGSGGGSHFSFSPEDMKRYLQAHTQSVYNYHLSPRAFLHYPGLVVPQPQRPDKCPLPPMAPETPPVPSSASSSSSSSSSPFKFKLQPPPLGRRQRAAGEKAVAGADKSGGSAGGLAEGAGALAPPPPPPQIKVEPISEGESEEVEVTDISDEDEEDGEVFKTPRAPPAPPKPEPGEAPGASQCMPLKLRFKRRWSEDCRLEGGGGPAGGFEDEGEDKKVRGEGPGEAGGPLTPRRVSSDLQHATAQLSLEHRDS
# In short: as §1
# ETV3L = target: T7, ETV3L (Homo sapiens, UniProt Q6ZN32 1-361); settings: protein: recombinant; tags: N-terminal GST; dsDNA, one strand shown
# T7 sequence: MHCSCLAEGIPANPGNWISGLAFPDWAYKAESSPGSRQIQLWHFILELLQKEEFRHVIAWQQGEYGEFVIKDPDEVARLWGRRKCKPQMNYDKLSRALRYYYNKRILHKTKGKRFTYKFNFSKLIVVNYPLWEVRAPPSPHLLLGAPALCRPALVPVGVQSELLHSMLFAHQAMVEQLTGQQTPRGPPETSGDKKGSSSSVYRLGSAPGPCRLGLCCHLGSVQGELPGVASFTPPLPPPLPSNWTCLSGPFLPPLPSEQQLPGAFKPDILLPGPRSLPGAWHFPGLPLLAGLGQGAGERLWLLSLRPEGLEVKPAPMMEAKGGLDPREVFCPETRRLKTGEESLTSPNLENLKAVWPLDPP
# In short: as §1
# ETS2 = target: T8, ETS2 (Homo sapiens, UniProt P15036 1-469); settings: protein: recombinant; tags: N-terminal GST; dsDNA, one strand shown
# T8 sequence: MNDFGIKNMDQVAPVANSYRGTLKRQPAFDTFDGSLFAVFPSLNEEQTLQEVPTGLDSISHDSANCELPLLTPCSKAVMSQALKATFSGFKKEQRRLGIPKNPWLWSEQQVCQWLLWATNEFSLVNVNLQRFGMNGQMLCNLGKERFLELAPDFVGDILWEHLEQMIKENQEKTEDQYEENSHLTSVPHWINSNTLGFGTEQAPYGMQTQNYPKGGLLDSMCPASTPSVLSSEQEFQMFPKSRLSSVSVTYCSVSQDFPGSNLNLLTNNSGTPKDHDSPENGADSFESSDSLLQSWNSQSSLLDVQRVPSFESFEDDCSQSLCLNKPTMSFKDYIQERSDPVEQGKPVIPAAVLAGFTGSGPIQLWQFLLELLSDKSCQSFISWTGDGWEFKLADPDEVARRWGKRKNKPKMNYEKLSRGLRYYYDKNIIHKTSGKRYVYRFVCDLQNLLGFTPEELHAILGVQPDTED
# In short: as §1
# SPDEF = target: T9, SPDEF (Homo sapiens, UniProt O95238 1-335); settings: protein: recombinant; tags: N-terminal GST; dsDNA, one strand shown
# T9 sequence: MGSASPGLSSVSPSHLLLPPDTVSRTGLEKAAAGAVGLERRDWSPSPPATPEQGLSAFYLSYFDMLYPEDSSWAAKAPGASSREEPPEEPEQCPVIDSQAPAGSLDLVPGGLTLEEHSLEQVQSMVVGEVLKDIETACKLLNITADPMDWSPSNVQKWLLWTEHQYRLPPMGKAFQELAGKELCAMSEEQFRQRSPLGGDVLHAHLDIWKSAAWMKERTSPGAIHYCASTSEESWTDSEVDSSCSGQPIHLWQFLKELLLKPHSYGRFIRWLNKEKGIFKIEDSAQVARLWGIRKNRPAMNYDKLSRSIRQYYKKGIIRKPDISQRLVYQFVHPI
# In short: as §1
# ETV7 = target: T10, ETV7 (Homo sapiens, UniProt Q9Y603 1-341); settings: protein: recombinant; tags: N-terminal GST; dsDNA, one strand shown
# T10 sequence: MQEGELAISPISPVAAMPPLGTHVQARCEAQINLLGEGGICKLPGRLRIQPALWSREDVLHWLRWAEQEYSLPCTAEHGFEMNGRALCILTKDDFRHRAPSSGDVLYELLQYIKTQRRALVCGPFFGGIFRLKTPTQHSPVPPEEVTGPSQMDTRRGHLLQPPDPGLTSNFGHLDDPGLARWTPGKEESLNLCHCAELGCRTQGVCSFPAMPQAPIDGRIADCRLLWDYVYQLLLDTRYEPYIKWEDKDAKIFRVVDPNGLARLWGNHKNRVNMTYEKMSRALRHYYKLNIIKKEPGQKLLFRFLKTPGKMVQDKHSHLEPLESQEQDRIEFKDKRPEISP
# In short: as §1
# ELF5 = target: T11, ELF5 (Homo sapiens, UniProt Q9UKW6-2 1-255); settings: protein: recombinant; tags: N-terminal GST; dsDNA, one strand shown
# T11 sequence: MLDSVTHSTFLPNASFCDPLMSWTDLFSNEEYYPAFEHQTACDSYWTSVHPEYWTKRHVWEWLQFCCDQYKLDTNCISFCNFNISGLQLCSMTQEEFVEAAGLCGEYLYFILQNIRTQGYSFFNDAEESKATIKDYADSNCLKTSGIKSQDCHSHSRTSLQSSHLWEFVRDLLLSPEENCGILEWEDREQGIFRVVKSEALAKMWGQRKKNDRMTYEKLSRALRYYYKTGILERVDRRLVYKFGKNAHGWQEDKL
# In short: as §1
# ETV3 = target: T12, ETV3 (Homo sapiens, UniProt P41162-2 1-143); settings: protein: recombinant; tags: N-terminal GST; dsDNA, one strand shown
# T12 sequence: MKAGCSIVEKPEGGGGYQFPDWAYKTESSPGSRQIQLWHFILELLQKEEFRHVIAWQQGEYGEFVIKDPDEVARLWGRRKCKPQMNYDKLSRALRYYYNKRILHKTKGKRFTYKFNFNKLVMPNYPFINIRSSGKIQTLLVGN
# In short: as §1
# ETV6 = ETV6 (Homo sapiens, UniProt P41212 1-452); settings: protein: recombinant; tags: N-terminal GST; dsDNA, one strand shown
# Chain of ETV6 (P41212 whole entry): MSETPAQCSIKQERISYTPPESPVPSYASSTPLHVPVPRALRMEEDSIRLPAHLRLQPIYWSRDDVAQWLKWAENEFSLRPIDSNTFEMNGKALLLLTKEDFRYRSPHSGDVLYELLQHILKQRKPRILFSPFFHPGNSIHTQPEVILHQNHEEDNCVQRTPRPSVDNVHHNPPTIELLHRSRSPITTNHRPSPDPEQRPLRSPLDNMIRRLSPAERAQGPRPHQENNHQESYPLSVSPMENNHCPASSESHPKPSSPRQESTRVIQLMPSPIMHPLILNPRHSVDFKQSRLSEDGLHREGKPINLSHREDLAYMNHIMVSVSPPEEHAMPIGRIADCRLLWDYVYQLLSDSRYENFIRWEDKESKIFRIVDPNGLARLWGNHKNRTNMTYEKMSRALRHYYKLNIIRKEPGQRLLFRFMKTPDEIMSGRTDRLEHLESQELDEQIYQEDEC
# In short: as §1
sequence,measurement,setting,value
AAGTTC,binding signal,FEV,"1.29 fold enrichment (6-mer frequency, TF over GST control)"
same,binding signal,ETV5,"1.47 fold enrichment (6-mer frequency, TF over GST control)"
same,binding signal,HSF1,"1.94 fold enrichment (6-mer frequency, TF over GST control)"
same,binding signal,SPIC,"1.54 fold enrichment (6-mer frequency, TF over GST control)"
same,binding signal,ELF4,"1.35 fold enrichment (6-mer frequency, TF over GST control)"
same,binding signal,ELK4,"1.41 fold enrichment (6-mer frequency, TF over GST control)"
same,binding signal,ETV2,"1.22 fold enrichment (6-mer frequency, TF over GST control)"
same,binding signal,ELF3,"1.47 fold enrichment (6-mer frequency, TF over GST control)"
same,binding signal,CRX,"1.22 fold enrichment (6-mer frequency, TF over GST control)"
same,binding signal,ETV1,"1.34 fold enrichment (6-mer frequency, TF over GST control)"
same,binding signal,ERF,"1.31 fold enrichment (6-mer frequency, TF over GST control)"
same,binding signal,ETV3L,"1.5 fold enrichment (6-mer frequency, TF over GST control)"
same,binding signal,ETS2,"1.55 fold enrichment (6-mer frequency, TF over GST control)"
same,binding signal,SPDEF,"1.54 fold enrichment (6-mer frequency, TF over GST control)"
same,binding signal,ETV7,"1.4 fold enrichment (6-mer frequency, TF over GST control)"
same,binding signal,ELF5,"1.57 fold enrichment (6-mer frequency, TF over GST control)"
same,binding signal,ETV3,"1.48 fold enrichment (6-mer frequency, TF over GST control)"
same,binding signal,ETV6,"1.52 fold enrichment (6-mer frequency, TF over GST control)"
